Laboratory results as given in PubChem BioAssay.
Results filed as inconclusive are left out. Activity calls are given as the source filed them.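 The calls were made as follows, unless noted: active = inhibition over a set limit, the all-compound mean plus 3 SD, in both replicate runs; inconclusive = over that limit in just one replicate run; inactive = at or under that limit in both runs.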

Legend:
[1] = reducers of endogenous Her2 protein level, primary screen, SKBR3 breast tumor cells, AlphaScreen, ATP viability (AID 461;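 active = Her2 level under about 52% in both replicate screens, with viability over 70% of control, limit read from the data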;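 as to Her2 level: lower value means less Her2 protein in the cells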;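 as to viability: percent of carrier control wells set as 100% viability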); conditions: 18-24 h, measured here: SKBR3 viability, ATP luminescence, at 10 µM
[2] = target: Receptor tyrosine-protein kinase erbB-2 (Homo sapiens) (UniProt P04626); assay: as above; conditions: 18-24 h, at 10 µM, stronger effect = lower value
Receptor tyrosine-protein kinase erbB-2 (Homo sapiens), sequence (P04626 whole entry, looked up): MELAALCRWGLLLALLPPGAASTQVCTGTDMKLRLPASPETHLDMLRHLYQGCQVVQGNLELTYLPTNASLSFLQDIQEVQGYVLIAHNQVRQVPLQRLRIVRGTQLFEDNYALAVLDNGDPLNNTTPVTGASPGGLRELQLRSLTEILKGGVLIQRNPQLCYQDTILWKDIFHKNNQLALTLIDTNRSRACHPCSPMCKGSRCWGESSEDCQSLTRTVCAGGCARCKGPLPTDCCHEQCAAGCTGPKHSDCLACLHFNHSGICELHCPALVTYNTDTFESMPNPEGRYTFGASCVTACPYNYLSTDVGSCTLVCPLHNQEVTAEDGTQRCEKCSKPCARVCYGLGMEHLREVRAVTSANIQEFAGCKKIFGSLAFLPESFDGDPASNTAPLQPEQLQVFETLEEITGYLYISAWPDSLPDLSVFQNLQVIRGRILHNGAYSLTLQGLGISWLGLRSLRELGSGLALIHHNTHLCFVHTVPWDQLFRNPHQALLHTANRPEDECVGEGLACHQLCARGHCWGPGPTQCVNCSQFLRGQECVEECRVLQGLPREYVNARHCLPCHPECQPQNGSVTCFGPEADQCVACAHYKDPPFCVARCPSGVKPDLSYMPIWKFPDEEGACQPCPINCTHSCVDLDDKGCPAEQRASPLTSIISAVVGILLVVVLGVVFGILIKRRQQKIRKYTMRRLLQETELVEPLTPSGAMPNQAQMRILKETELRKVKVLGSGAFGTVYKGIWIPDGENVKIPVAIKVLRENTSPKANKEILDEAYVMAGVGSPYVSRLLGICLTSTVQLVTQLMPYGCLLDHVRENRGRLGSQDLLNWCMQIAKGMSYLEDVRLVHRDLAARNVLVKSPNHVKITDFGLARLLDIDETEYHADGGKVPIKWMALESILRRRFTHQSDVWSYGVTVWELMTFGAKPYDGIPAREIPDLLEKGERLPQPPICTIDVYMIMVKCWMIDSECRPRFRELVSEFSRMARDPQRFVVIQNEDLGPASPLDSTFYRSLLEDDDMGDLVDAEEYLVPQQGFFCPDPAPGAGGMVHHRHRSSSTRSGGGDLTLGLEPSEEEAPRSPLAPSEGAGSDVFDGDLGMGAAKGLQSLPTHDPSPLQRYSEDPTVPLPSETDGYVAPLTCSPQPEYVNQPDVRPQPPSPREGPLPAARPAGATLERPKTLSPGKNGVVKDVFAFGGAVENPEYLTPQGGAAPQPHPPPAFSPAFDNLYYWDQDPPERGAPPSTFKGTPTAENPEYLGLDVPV

[3] = SK-BR-3 cell growth inhibitors, pilot screen, 24 h, human (AID 572;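 active = viability at or below 10% of carrier control in both of two separate runs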;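 also: compound exposure lasted between 18 and 24 h rather than exactly 24 h; 100% = carrier-treated control wells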); conditions: SK-BR-3 viability, CellTiter-Glo luminescence, at 10 µM, stronger effect = lower value
[4] = HUVEC growth inhibition – cell-based, human, primary screen (AID 575;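 active = viability at or below 30% in both replicate assays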;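 also: 100% = median of untreated cell wells with 0.1% DMSO on each plate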); conditions: HUVEC proliferation, CellTiter-Glo luminescence, 72 h; at 10 µM; stronger effect = lower value
[5] = growth inhibitors of H69AR lung tumor, primary screen, human, duplicate replicates (AID 580;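 active = viability at or under a set limit in both replicates, limit being median viability minus 3 SD, cut at about 48% in these data, passing the limit was not always enough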;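 also: 100% = mean luminescence of untreated wells and 0% = no signal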); conditions: H69AR lung tumor cells viability, ATP luminescence, 72 h; at 10 µM; stronger effect = lower value
[6] = reversal of MRP1-mediated doxorubicin resistance, pilot screen, H69AR cells, doxorubicin co-treatment (AID 601;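 active = viability loss from added drug above about 55%, and viability with drug at most 40%, in both replicates, limit read from the data, passing the limit was not always enough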); conditions: CellTiter-Glo, 72 h, at 10 µM; for differential viability (reversal): stronger effect = higher value
[7] = 384-well plate pilot, post-Golgi transport modulator project, inhibition of yeast transport mutant growth (AID 636; in the data active = inhibition above about 31%); conditions: absorbance 615 nm, about 18 h, stronger effect = higher value
[8] = growth suppression of yeast trafficking mutant, preliminary HTS, modulators of trafficking downstream of Golgi apparatus project, 1536-format plate, OD 615 nm (AID 637; in the data active = inhibition above about 30%); conditions: yeast transport mutant growth, absorbance 615 nm, 18 h; stronger effect = higher value
[9] = OD615 S. cerevisiae growth inhibition, permissive medium, pilot counter-assay, permissive growth control for S. cerevisiae lifespan shortening project (AID 705;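 active = growth inhibition above 25% in both replicates, a cutoff set 3 SD above the mean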); conditions: OD615, 24 h, at 10 µM, stronger effect = higher value
[10] = Restrictive medium S. cerevisiae growth inhibition, OD615, pilot screen of yeast lifespan reduction project, restrictive growth control (AID 706;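 active = growth inhibition above a set limit, 3 SD over mean compound inhibition, in both replicates, cut at about 43% in these data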;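 also: modified DeaD lifespan yeast strain shifted to restrictive glucose medium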); conditions: OD615, 48 h, at 10 µM, stronger effect = higher value
[11] = viability gain of MRP-1-high H69AR cells under doxorubicin, pilot screen, MRP-1 activator project, CellTiter-Glo, duplicate (AID 807;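 active = viability increase at or above a cutoff of the median across tested compounds plus 3 SD, cut at about 8.5% in these data, passing the limit was not always enough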;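 also: compound pretreatment 18-22 h then 72 h combined with doxorubicin; 0% = doxorubicin alone and 100% = vehicle without doxorubicin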); conditions: H69AR viability with doxorubicin, CellTiter-Glo luminescence; at 10 µM; stronger effect = higher value
[12] = growth suppression of beta-catenin knockout HCT116, pilot screen, human colon tumor cells (AID 823;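 active = cell viability at or below a set limit in both duplicate runs, the limit being the all-compound median minus 4 SD, cut at about 23% in these data, passing the limit was not always enough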;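 also: 0% = wells killed by 20 µM Hyamine and 100% = untreated DMSO cell wells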); conditions: CellTiter-Glo, 60 h, at 10 µM, stronger effect = lower value
[13] = growth suppression of PTEN-deleted HCT116, pilot screen, cell-based, HCT116 clonal line, CellTiter-Glo (AID 824;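 active = viability at or below 27.92% in each of two runs, the all-compound median minus 4 SD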;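 also: 0% = 20 µM Hyamine control and 100% = vehicle cell control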); conditions: 60 h, at 10 µM, stronger effect = lower value
[14] = inhibitors of the yeast RAM network, pilot screen, dse1pr::URA3 reporter, 5-FOA selection (AID 869);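 also: 0% = DMSO wells with no growth and 100% = 10 µM 1-NA-PP1 with full growth; RAM network block rescues cells from 5-FOA so hits raise OD615 growth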; conditions: S. cerevisiae dse1pr::URA3 5-FOA growth, OD615, 2 d; at 10 µM; stronger effect = higher value; strain carries analog-sensitive mutant Cbk1 kinase
[15] = RAM signaling pathway blockade in yeast – S. cerevisiae, Pdr1DBD-CYC8 efflux-inhibited sensitized strain, primary screen (AID 1298;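 active = RAM network inhibition above 8.4% in each of two replicates, 3 SD over the compound average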;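 also: 0% = DMSO untreated cells without growth and 100% = 10 µM 1-NA-PP1 full growth; higher means more yeast growth rescued from 5-FOA killing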); conditions: S. cerevisiae cbk1-as DSE1-URA3 strain, 5-FOA growth OD615, 2 d; at 50 µM; stronger effect = higher value
[16] = H69AR cells + 2 uM doxorubicin, measured here: viability with 2 uM doxorubicin, stronger effect = lower value
[17] = H69AR cells, compound alone cytotoxicity

Structure (SMILES)	viability [1] [%]	Her2 level [2]	viability [3]	viability [4]	viability [5]	differential viability (reversal) ([6]; H69AR cells + 2 uM doxorubicin)	viability [6, 16] [%]	viability [6, 17] [%]	inhibition [7]	inhibition [8]	growth inhibition [9]	growth inhibition [10]	viability increase [11]	viability [12]	viability [13]	inhibition [14]	RAM network inhibition [15]
COc1ccc(N2CCN(C(c3ccccc3)c3sc4nc(C)nn4c3O)CC2)cc1 (stereo unspecified)	91.5	101% (inactive)	91.5% (inactive)	82.2% (inactive)	90% (inactive)	-8.41% (inactive)	98.4	90	-4.93% (inactive)	-2.17% (inactive)	1.81% (inactive)	-0.505% (inactive)	-1.28% (inactive)	96.8% (inactive)	97.3% (inactive)	2.81% (inactive)	-0.02% (inactive)
CCCCS(=O)(=O)NC1=NCN(CCOC(=O)c2ccccc2)CN1	95.5	84.5% (inactive)	95.5% (inactive)	104% (inactive)	102% (inactive)	14.3% (inactive)	87.6	102	-3.6% (inactive)	2.58% (inactive)	-8.81% (inactive)	-6.13% (inactive)	-2.67% (inactive)	91.8% (inactive)	93.2% (inactive)	0.005% (inactive)	0.98% (inactive)
c1nc(NCC2(N3CCOCC3)CCCCC2)c2ccsc2n1	82.5	93% (inactive)	82.5% (inactive)	97.7% (inactive)	98.6% (inactive)	-0.545% (inactive)	99.2	98.6	-5.27% (inactive)	-2.54% (inactive)	-25.4% (inactive)	3.08% (inactive)	-3.33% (inactive)	78.8% (inactive)		1.14% (inactive)	8.05% (inactive)
CCOc1ccc(N(CC(=O)Nc2ccc(C)c(C)c2)S(=O)(=O)c2c(C)noc2C)cc1	101	75% (inactive)	101% (inactive)	68.8% (inactive)	53.8% (inactive)	-14.4% (inactive)	68.2	53.8	-0.13% (inactive)	3.67% (inactive)	0.98% (inactive)	-5.67% (inactive)	-6.26% (inactive)	27.4% (inactive)		1.85% (inactive)	6.75% (inactive)
CCOC(=O)Cn1nc(-c2ccc(Cl)cc2)cc1N	78	116% (inactive)	78% (inactive)	91.8% (inactive)	101% (inactive)	18% (inactive)	83.1	101	-7.95% (inactive)	-0.48% (inactive)	-8.98% (inactive)	2.33% (inactive)	0.37% (inactive)	102% (inactive)		1.88% (inactive)	5.56% (inactive)
c1ccc(-c2nnc(CSc3nncs3)o2)cc1	104	86.5% (inactive)	104% (inactive)	88.4% (inactive)	106% (inactive)	13.6% (inactive)	92.9	106	-3.95% (inactive)	-4.67% (inactive)	-16% (inactive)	8.37% (inactive)	-0.84% (inactive)	106% (inactive)		1.01% (inactive)	5.21% (inactive)
COc1cccc(N(C(C)=O)c2nc(C)cc(C)c2C#N)c1	102	87% (inactive)	102% (inactive)	96.1% (inactive)	104% (inactive)	8.34% (inactive)	95.3	104	-7.26% (inactive)	-1.59% (inactive)	-15.4% (inactive)	9.36% (inactive)	-0.35% (inactive)	109% (inactive)		1.36% (inactive)	2.39% (inactive)
Cc1nc(NCc2ccc3c(c2)OCO3)c2oc3ccccc3c2n1	99	104% (inactive)	99% (inactive)	60% (inactive)	98.3% (inactive)	-8.4% (inactive)	107	98.3	-0.93% (inactive)	-2.9% (inactive)	-23.6% (inactive)	-6.14% (inactive)	-0.11% (inactive)	82.7% (inactive)		0.65% (inactive)	3.7% (inactive)
COc1ccccc1N1CCN(c2cc(=O)n(Cc3ccc(F)cc3)c(=O)[nH]2)CC1	99	68.5% (inactive)	99% (inactive)	44.1% (inactive)	12.1% (active)	-38% (inactive)	50.1	12.1	0% (inactive)	9.17% (inactive)	-0.995% (inactive)	0.535% (inactive)	-5.11% (inactive)	33.6% (inactive)		1.02% (inactive)	2.69% (inactive)
